This is an account of results in the supplement of paper PMC12669032.

Each structure is given as a SMILES string. A number with no mark means an inactive call.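 Rule for the calls: active = AUC reduced over 20% with Padj below 0.05 in at least 2 of 3 replicates; inactive = otherwise.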

One assay relates to Roseburia intestinalis. The assay can be described thus: growth AUC relative to DMSO control (median of replicates) (fraction); higher = more growth (less inhibition), active = hit call of the paper. The settings on record: 20 µM; 24 h. Put shortly: (§1)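 Gut bacterial monocultures were grown anaerobically at 37 °C in mGAM, starting at OD600 0.05, with 20 µM compound (1% DMSO) in round-bottom 96-well plates under pierced gas-permeable seals. OD600 was read hourly for 24 h. Area under the growth curve (minimum OD set to 0) was normalised to the plate median of DMSO controls, or to row and column medians on the industrial chemical plate. The value is the median of three biological replicates grown on separate days.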

The next assay deals with Streptococcus salivarius. The description is as above. The settings on record: 20 µM; 24 h. Put shortly: as §1

On to `CNC(=S)S`, for which the “growth AUC” value in the assay with Roseburia intestinalis is 1.1; in the assay with Streptococcus salivarius, 0.997.
For `COC(=O)c1ccccc1S(=O)(=O)NC(=O)Nc1nc(C)cc(C)n1` the same measures were 0.944 and 0.982.
On the same counts, the results for `CC(C)Oc1cc(-n2nc(C(C)(C)C)oc2=O)c(Cl)cc1Cl` are 0.931 and 0.971.
For `O=c1oc2ccccc2c(O)c1C1CC(c2ccc(-c3ccc(Br)cc3)cc2)Cc2ccccc21` (stereo unspecified) the same measures were 0.345 (active) and 0.393 (active).
Take `COP(=O)(OC)O/C(C)=C/C(=O)N(C)C`: the figures for the “growth AUC” value with Roseburia intestinalis and in the assay on Streptococcus salivarius were 0.988 and 0.984, respectively.
Turning to `CC(C)OC(=O)Nc1ccccc1`, the “growth AUC” value in the assay on Roseburia intestinalis was 1.06; in the assay on Streptococcus salivarius, 1.01.
On the same counts, the results for `C[C@@H](Oc1ccc(Cl)cc1Cl)C(=O)O` are 0.927 and 0.919.
On the same counts, the results for `CC(C)C(C(=O)OC(C#N)c1cccc(Oc2ccccc2)c1)c1ccc(Cl)cc1` (stereo unspecified) are 0.929 and 0.988.
On the same counts, the results for `Clc1cc(Cl)c(Cl)cc1Cl` are 0.962 and 0.935.
Take `CS(=O)(=O)c1ccc(C(=O)C2C(=O)CCCC2=O)c([N+](=O)[O-])c1`: the results for the “growth AUC” value in the assay on Roseburia intestinalis and in the assay with Streptococcus salivarius were 0.976 and 1.03, respectively.
For `CCNP(=S)(OC)O/C(C)=C/C(=O)OC(C)C` (stereo unspecified) the same measures were 1.05 and 0.99.
For `O=C(O)C(Cl)Cl` the same measures were 1.02 and 1.02.
In the case of `COP(=S)(OC)Oc1ccc(C#N)cc1`, the “growth AUC” value in the assay with Roseburia intestinalis is 1.06; in the assay on Streptococcus salivarius it was 0.959.
For `CCOC(=O)c1ccccc1S(=O)(=O)NC(=O)Nc1nc(Cl)cc(OC)n1` the same measures were 1.01 and 0.972.
For `CNC(=O)Oc1cccc2c1OC(C)(C)C2O` (stereo unspecified) the same measures were 0.979 and 1.02.
On the same counts, the results for `CCNc1nc(Cl)nc(NCC)n1` are 0.968 and 1.03.
Consider `CNC(=O)Oc1cccc2c1OC(C)(C)C2`, for which the figures for the “growth AUC” value in the assay on Roseburia intestinalis and in the assay with Streptococcus salivarius were 0.992 and 1.03, respectively.
On the same counts, the results for `CN(C)C(=O)Nc1cccc(OC(=O)NC(C)(C)C)c1` are 1.05 and 0.975.
On the same counts, the results for `COP(=S)(OC)Oc1cc(Cl)c(I)cc1Cl` are 0.974 and 0.936.
Consider `COP(=S)(OC)Oc1ccc([N+](=O)[O-])c(C)c1`, for which the figures for the “growth AUC” value in the assay on Roseburia intestinalis and with Streptococcus salivarius were 0.949 and 0.991, respectively.
On to `Cc1c(N)cccc1N`, for which the “growth AUC” value was 0.997 in the assay on Roseburia intestinalis and 1.01 with Streptococcus salivarius.
For `O=C(O)CCl` the same measures were 0.962 and 0.979.
On the same counts, the results for `CCCCCCCCCCCCCN1CC(C)OC(C)C1` (stereo unspecified) are 0.937 and 1.01.
For `CCC(C)Nc1c([N+](=O)[O-])cc(C(C)(C)C)cc1[N+](=O)[O-]` (stereo unspecified) the same measures were 0.927 and 1.04.
As to `COP(=S)(OC)Oc1cc(Cl)c(Br)cc1Cl`, the “growth AUC” value in the assay with Roseburia intestinalis was 1.03; in the assay on Streptococcus salivarius, 0.995.
As to `CNC(=O)/C(=N/OC)c1ccccc1Oc1ccccc1`, the “growth AUC” value in the assay with Roseburia intestinalis was 1.04; in the assay with Streptococcus salivarius, 0.989.
On the same counts, the results for `CC(Oc1ccc(Cl)cc1Cl)C(=O)O` (stereo unspecified) are 0.978 and 0.981.
On the same counts, the results for `O=c1[nH]c(Cl)c(Cl)cc1Cl` are 0.993 and 0.998.
